The values that follow come from PubChem BioAssay (Tox21).

Values without a mark were called inactive. Results filed as inconclusive are left out. Activity calls are given as the source filed them. Unless noted, calls follow the shape of the dose curve; as a rule, active = well fitted curve in the direction sought with a large enough effect in the repeat runs; inconclusive = weak or mixed curves; inactive = no such curve, though single readings can be large; an effect the other way counts as inactive or inconclusive.

The target of test [1] is Luciferin 4-monooxygenase (Photinus pyralis) (UniProt P08659). The test can be described thus: qHTS assay to identify small molecule inhibitors of firefly luciferase (AID 1224835). Also: nearly all actives have a fitted effect of over 25% in size. The essentials:
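Quantitative HTS format; KM concentrations of both substrates. Purified P. pyralis FLuc activity quantified from luminescence images.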

Test [2] in a line: qHTS assay to identify small molecule agonists of the constitutive androstane receptor (CAR) signaling pathway - cell viability counter screen (AID 1224836). Also: nearly all actives have a fitted effect of over 45% in size. The essentials:
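Double-stable HepG2 hepatoma cells (hCAR plus CYP2B6-2.2kb) are treated for 23 h at 37 C with test compounds in 15-point concentration series. PK11195 at 0.75 uM final is co-added. Cell viability is quantified by CellTiter-Fluor.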

The nature of test [3]: qHTS assay to identify small molecule antagonists of the constitutive androstane receptor (CAR) signaling pathway - cell viability counter screen (AID 1224837). Also: nearly all actives have a fitted effect of over 45% in size. The essentials: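 Read-out: CellTiter-Fluor fluorescence after 23 hr at 37 C/5% CO2. Cells: HepG2 double-stable for hCAR and CYP2B6-2.2kb. Compounds tested at 15 concentrations in the presence of CITCO, final concentration 50 nM.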
In general terms: Quantitative high-throughput screening tests each substance at several concentrations.

Test [4] has as its target Nuclear receptor subfamily 1 group I member 3 (Homo sapiens) (UniProt Q14994). Put plainly: qHTS assay to identify small molecule agonists of the constitutive androstane receptor (CAR) signaling pathway (AID 1224839). Also: nearly all actives have a fitted effect of over 15% in size. Also: potency is read from the fitted curve at half-maximal effect.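 As to activation: HepG2 cells stably carrying human CAR and a CYP2B6 luciferase reporter.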 The essentials:
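Readout: firefly luciferase luminescence via ONE-Glo. System: HepG2 double-stable for hCAR and CYP2B6-2.2kb. Conditions: 15-point compound titration, PK11195 at 0.75 uM final, 24 h incubation.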

Test [5] is described as follows: qHTS assay to identify small molecule antagonists of the estrogen related receptor signaling pathway with the pleiotropic PPARgamma coactivator (PGC) from Tox21 10K library - cell viability counter screen (AID 1224840; active = well fitted cell-killing curve with a large enough effect in the repeat runs, not every such curve was filed as active; also: nearly all actives have a fitted effect of over 40% in size). The essentials: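 Fluorescence read-out of CellTiter-Fluor viability reagent, added after cells had been exposed to compound in DMSO for 17.5 h at 37 C; 30 min development at 37 C/5% CO2. Cells: PGC/ERR line, 2,000/well.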

A short description of test [6]: qHTS assay to identify small molecule agonists of the hypoxia (HIF-1) signaling pathway - cell viability counter screen (AID 1224844; calls by dose curve; also: nearly all actives have a fitted effect of over 50% in size; also: potency is read from the fitted curve at half-maximal effect). The essentials: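 CellTiter-Glo luminescence read-out, 30 min RT, taken in the same wells as the beta-lactamase HRE reporter assay; HRE-bla ME-180 cells, 0.5% dialyzed FBS, 17 hr compound treatment at 37C, 5% CO2.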
The nature of test [7]: qHTS assay to identify small molecule agonists of H2AX (AID 1224845; active = well fitted activation curve with a large enough effect in the signal ratio in the repeat runs, not every such curve was filed as active; the % refers to the signal ratio; also: potency is read from the fitted curve at half-maximal effect). The essentials:
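Wild-type CHO-K1 cells plated overnight, then exposed 3 hr at 37C to compounds at 15 concentrations (0.76% DMSO). Lysed, then HTRF anti-pH2AX(S139)-cryptate/anti-H2AX-d2 detection after 24 hr at room temperature; emissions 665 and 620 nm.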

Test [8] can be described thus: qHTS assay to identify small molecule agonists of the hypoxia (HIF-1) signaling pathway (AID 1224846; active = well fitted activation curve with a large enough effect in the signal ratio in the repeat runs, not every such curve was filed as active; the % refers to the signal ratio). The essentials: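 Beta-lactamase FRET read-out (CCF4-AM substrate) from ME-180 cells carrying an HRE-driven bla reporter, after 17 hrs compound exposure at 37C/5% CO2. Cells were seeded at 2,000 per well in 0.5% dialyzed FBS medium and preincubated 5 hrs.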
Test [9] in a line: qHTS assay to identify small molecule agonists of H2AX - cell viability counter screen (AID 1224847; calls by dose curve; also: nearly all actives have a fitted effect of over 30% in size; also: potency is read from the fitted curve at half-maximal effect). The essentials:
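For this counter screen, overnight-attached CHO-K1 cells received test compounds (15 concentrations, 0.76% DMSO final); 3 hr later at 37C, CellTiter-Glo reagent was added and luminescence recorded after 30 min at room temperature.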

Test [10] is described as follows: qHTS RealTime-Glo MT Cell Viability Assay in HepG2 cells - 24 hour (AID 1224867). Also: nearly all actives have a fitted effect of over 50% in size. The essentials: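 Cells + NanoLuc/prosubstrate dispensed (600 cells/well) → 5 h at 37 C/5% CO2 → compounds in DMSO transferred → 40 h incubation at 37 C, luminescence read at 0, 8, 16, 24, 32, 40 h.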
A short description of test [11]: qHTS RealTime-Glo MT Cell Viability Assay in HEK293 cells - 32 hour (AID 1224868). Also: top concentration of the series differs between compounds; nearly all actives have a fitted effect of over 50% in size. The essentials: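 Tox21 10K qHTS, HEK293, 600 cells/well, RealTime-Glo reagent co-dispensed with cells; 5 h preincubation, compound by pintool, 37 C, luminescence at 0–40 h.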
A short description of test [12]: qHTS RealTime-Glo MT Cell Viability Assay in HepG2 cells - 40 hour (AID 1224870). Also: nearly all actives have a fitted effect of over 50% in size. The essentials: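 HepG2 cells mixed with RealTime-Glo MT reagents (NanoLuc plus cell-permeant prosubstrate) were seeded at 600 cells/well, incubated 5 h at 37 C/5% CO2, then pinned with compounds in DMSO; nonlytic luminescence tracked viability during 40 h treatment.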
In test [13] the target is Nuclear receptor subfamily 1 group I member 3 (Homo sapiens) (UniProt Q14994). Put plainly: qHTS assay to identify small molecule antagonists of the constitutive androstane receptor (CAR) signaling pathway (AID 1224838).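 Also: HepG2 cells stably expressing hCAR with CYP2B6 luciferase reporter stimulated by CITCO; nearly all actives have a fitted effect of over 40% in size.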 The essentials: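 Read-out: ONE-Glo luciferase luminescence after 30 min at room temperature. HepG2-CYP2B6-hCAR double-stable cells, compounds in 15-point titration plus 50 nM CITCO final, 24 h at 37 C/5% CO2.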

Test [14] in a line: qHTS assay to identify small molecule antagonists of the estrogen related receptor signaling pathway with the pleiotropic PPARgamma coactivator (PGC) from Tox21 10K library (AID 1224841; call rule not given here). The essentials: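 Luminescence read-out (One-Glo luciferase reagent, 30 min at room temperature) from PGC/ERR cells exposed to DMSO-dissolved test compounds for 18 h at 37 C; cells, 2,000 per well, had been preincubated 6 h before compound transfer.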

A short description of test [15]: qHTS assay to identify small molecule agonists of the estrogen related receptor signaling pathway with the pleiotropic PPARgamma coactivator (PGC) from Tox21 10K library (AID 1224842). Also: nearly all actives have a fitted effect of over 15% in size. The essentials:
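PGC/ERR reporter cells (NTP line) were seeded 2,000 per well, rested 6 h at 37 C/5% CO2, then pin-dosed with compounds in DMSO for 18 h at 37 C; luciferase read by One-Glo luminescence after 30 min at room temperature.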

For test [16], the target named is Thyrotropin receptor (Homo sapiens) (UniProt P16473). Put plainly: qHTS assay to identify small molecule agonists of the thyroid stimulating hormone receptor (TSHR) signaling pathway (AID 1224843; calls by dose curve; also: nearly all actives have a fitted effect of over 45% in size). The essentials:
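Using 15 concentrations per compound in triplicate, cAMP production was monitored in TSHR-HEK293 cells after 30 min compound incubation at RT; HTRF reagents followed, with fluorescence intensity recorded after 1 h.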

Test [17] is described as follows: qHTS assay to identify small molecule antagonists of the estrogen related receptor (ERR) signaling pathway from Tox21 library (AID 1224848). Also: nearly all actives have a fitted effect of over 50% in size. The essentials: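 Tox21 10K compounds in DMSO tested for ERR pathway antagonism in NTP's ERR cell line; 18 h, 37 C exposure; ONE-Glo luminescence.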
Test [18] in a line: qHTS assay to identify small molecule agonists of the estrogen related receptor (ERR) signaling pathway from Tox21 library (AID 1224849; calls by dose curve; also: nearly all actives have a fitted effect of over 15% in size). To be noted: ERR reporter cell line, ONE-Glo luciferase, 18 h; at 92.4 µM (top of the series) unless noted. The essentials: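 Luminescence readout (ONE-Glo, 30 min RT) after 18 h compound exposure at 37 C of NTP-supplied ERR reporter cells; cells were plated 6 h before compound addition by pin tool.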

A short description of test [19]: A CellTox Green Cytotoxicity Assay to monitor cytotoxicity in HEK293 cells - 0 hour (AID 1224869). Also: nearly all actives have a fitted effect of over 50% in size. The essentials: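 Read-out: fluorescence of a cell-impermeant cyanine dye staining DNA of dead cells, proportional to cytotoxicity. HEK293, 600 cells/well with reagent, compound (23 nL DMSO) added after 5 h; reads at 0, 8, 16, 24, 32, 40 h.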
% is scaled to controls: 0 for no effect and ±100 for the full control effect.

Luciferin 4-monooxygenase (Photinus pyralis), sequence (P08659 whole entry, looked up): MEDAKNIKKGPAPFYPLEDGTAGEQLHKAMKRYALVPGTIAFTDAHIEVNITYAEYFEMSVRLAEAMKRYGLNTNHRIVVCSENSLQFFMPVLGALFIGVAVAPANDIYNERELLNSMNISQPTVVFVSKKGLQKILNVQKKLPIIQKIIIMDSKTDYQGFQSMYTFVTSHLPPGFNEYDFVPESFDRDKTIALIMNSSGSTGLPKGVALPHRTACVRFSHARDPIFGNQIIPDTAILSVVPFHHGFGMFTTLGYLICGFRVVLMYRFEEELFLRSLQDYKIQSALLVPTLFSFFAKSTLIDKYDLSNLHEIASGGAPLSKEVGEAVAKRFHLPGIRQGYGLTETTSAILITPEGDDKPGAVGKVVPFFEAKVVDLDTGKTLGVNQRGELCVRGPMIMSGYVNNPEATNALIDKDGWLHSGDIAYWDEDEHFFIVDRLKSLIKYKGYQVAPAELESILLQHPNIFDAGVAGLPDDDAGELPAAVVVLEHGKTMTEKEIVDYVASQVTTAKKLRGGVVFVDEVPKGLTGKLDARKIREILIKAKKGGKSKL
Thyrotropin receptor (Homo sapiens), sequence (P16473 whole entry, looked up): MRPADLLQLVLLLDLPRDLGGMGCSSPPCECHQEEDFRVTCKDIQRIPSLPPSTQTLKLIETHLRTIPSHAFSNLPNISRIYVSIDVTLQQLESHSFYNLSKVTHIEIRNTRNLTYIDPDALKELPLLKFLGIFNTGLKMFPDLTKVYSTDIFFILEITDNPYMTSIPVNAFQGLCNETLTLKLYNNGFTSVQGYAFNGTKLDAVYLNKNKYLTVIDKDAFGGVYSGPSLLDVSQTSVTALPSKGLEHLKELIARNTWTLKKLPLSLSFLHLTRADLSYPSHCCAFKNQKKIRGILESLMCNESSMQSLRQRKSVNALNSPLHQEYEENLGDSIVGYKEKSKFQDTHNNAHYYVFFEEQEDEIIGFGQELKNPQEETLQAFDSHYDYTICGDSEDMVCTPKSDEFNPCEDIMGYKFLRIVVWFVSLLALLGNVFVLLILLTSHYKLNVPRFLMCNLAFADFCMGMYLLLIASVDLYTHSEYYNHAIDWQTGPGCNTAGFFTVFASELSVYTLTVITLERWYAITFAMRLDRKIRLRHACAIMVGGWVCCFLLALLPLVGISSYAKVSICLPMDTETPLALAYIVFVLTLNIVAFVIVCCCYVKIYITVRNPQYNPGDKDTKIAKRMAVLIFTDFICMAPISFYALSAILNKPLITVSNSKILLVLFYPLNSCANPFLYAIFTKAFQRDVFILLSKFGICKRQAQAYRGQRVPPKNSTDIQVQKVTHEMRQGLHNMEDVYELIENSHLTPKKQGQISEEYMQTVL
Nuclear receptor subfamily 1 group I member 3 (Homo sapiens), sequence (Q14994 whole entry, looked up): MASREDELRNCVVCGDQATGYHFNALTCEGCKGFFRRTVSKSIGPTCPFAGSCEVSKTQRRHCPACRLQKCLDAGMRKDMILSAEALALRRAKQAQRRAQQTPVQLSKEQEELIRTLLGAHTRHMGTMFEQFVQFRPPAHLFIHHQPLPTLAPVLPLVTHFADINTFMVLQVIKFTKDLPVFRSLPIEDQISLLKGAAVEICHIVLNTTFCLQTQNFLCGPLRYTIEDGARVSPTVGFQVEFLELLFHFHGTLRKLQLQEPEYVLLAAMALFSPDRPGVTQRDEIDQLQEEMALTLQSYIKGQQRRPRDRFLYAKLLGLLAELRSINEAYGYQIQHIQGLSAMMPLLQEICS

For `CCC(=O)C(CCN(C)C)(c1ccccc1)c1ccccc1`, the Potency entry in test [1], in test [2], in [3], in test [4], in test [5] and in test [6] was “inactive” each time. For the same compound, the Potency result in test [7], in [9], in test [10], in test [11] and in [12] was “inactive” throughout. Also, the compound was called inactive in test [8].

For the compound `CCC(C)n1c(=O)[nH]c(C)c(Br)c1=O` (stereo not drawn), the Potency entry in test [2], in test [3], in [13], in test [4], in test [5] and in test [14] was “inactive” in each case. Also, the Potency result in test [16], in test [6], in test [7], in test [9], in test [17] and in test [10] was “inactive” each time. The Potency entry in test [11], in test [19] and in test [12] was “inactive” in each case. In addition, the result in test [15] and in test [8] was inactive. Further, in [18], the activity change, positive = activation is -4.95%.

`CN(N=O)C(N)=O`: the Potency result in [1], in [2], in test [3], in test [13], in [4] and in [5] was “inactive” in each case. Besides, the Potency entry in test [6], in test [7], in [9], in test [10], in test [11] and in test [19] was “inactive” throughout. Moreover, the Potency result in test [12] is “inactive”.

Regarding `CNC(=O)Oc1ccc(N(C)C)c(C)c1`, the Potency result in test [1], in test [2], in [3], in [13], in test [5] and in [14] was “inactive” throughout. Moreover, the Potency entry in [16], in [6], in test [7], in test [9], in test [17] and in test [10] was “inactive” throughout. In addition, the Potency result in test [19] and in [12] was “inactive” throughout. Moreover, the compound was classed as inactive in [15] and in test [8].

Take `CCCCN(CCCCO)N=O`: the Potency result in test [2], in test [3], in test [13], in test [4], in [5] and in test [14] was “inactive” each time. Further, the Potency entry in test [16], in test [6], in test [7], in [9], in test [17] and in test [10] was “inactive” each time. In addition, the Potency entry in test [11], in test [19] and in test [12] was “inactive” in each case. In addition, the result in test [15] was inactive. Besides, the activity change, positive = activation in test [18] is -8.16%.

As for `CCOP(=O)(N=C1SCCS1)OCC`, the Potency result in test [1], in test [2], in test [13], in [4], in test [5] and in [16] was “inactive” in each case. The Potency entry in test [6], in test [7], in test [9], in [10], in [19] and in test [12] was “inactive” each time.

For `C=CCC1=C(C)[C@@H](OC(=O)[C@@H]2[C@@H](C=C(C)C)C2(C)C)CC1=O`, the Potency result in [1], in test [3], in test [13], in [16], in test [19] and in test [12] was “inactive” each time. Further, the Potency was 24.3 µM (active) in test [4], 54.9 µM (active) in [6], 56.6 µM (active) in test [7] and 50.5 µM (active) in test [9]. The outcome in [15] was inactive. Also, the activity change, positive = activation in test [18] was -64.6%.

For `O=C(O)C(Br)CBr` (stereo not drawn), the Potency result in test [1], in test [2], in test [3], in test [5], in [16] and in [6] was “inactive” each time. In addition, the Potency entry in [7], in [9], in [10], in [11], in [19] and in [12] was “inactive” throughout. In addition, in test [8], the call was inactive.
